Hit rate of the full screen: of about 5,500 compounds, about 2,000 (36%) were called active. Inconclusive results (about 18%) are left out. Cut-off read from the data, not from the text of the source: active = normalized growth mostly below about 0.91 (no sharp cut-off); inconclusive = no clear call, values can overlap the other calls; inactive = mostly above about 0.92. Some of the results follow.
Test: chemical genetic growth profiling, strain panel (AID 1159580);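 note: tested at 20 µM; growth read once vehicle control cultures reached saturation at 30 °C; 1 = growth at the plate median or of vehicle wells; lower values mean less growth of the strain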
Settings: growth OD

Measured: normalized growth

CC1=C(/C=C/C(C)=C/C=C/C(C)=C/CO)C(C)(C)CCC1
inactive: S. cerevisiae deletion strains, locus YJR043C, strain POL32, active compounds read low 0.985 | S. cerevisiae deletion strains, locus YJR066W, strain TOR1, active compounds read low 0.94 | S. cerevisiae deletion strains, locus YKL009W, strain mrt4, active compounds read low 0.993 | S. cerevisiae deletion strains, locus YKL068W, active compounds read low 0.997 | S. cerevisiae deletion strains, locus YKL085W, strain MDH1 (second series), active compounds read low 0.972 | S. cerevisiae deletion strains, locus YKL085W, strain MDH1, active compounds read low 0.972 | S. cerevisiae deletion strains, locus YKL160W, strain elf1, active compounds read low 1.04 | S. cerevisiae deletion strains, locus YKL190W, strain CNB1, active compounds read low 0.991 | S. cerevisiae deletion strains, locus YKR001C, strain vps1, active compounds read low 0.984 | S. cerevisiae deletion strains, locus YKR026C, strain gcn3, active compounds read low 1.02 | S. cerevisiae deletion strains, locus YKR091W, strain srl3, active compounds read low 1.01 | S. cerevisiae deletion strains, locus YLL001W, strain dnm1, active compounds read low 0.975 | S. cerevisiae deletion strains, locus YLL026W, active compounds read low 1.03 | S. cerevisiae deletion strains, locus YLL041C, strain sdh2, active compounds read low 0.99 | S. cerevisiae deletion strains, locus YLR027C, strain aat2, active compounds read low 1.01 | S. cerevisiae deletion strains, locus YLR039C, strain RIC1, active compounds read low 1.01 | S. cerevisiae deletion strains, locus YLR058C, strain SHM2, active compounds read low 0.976 | S. cerevisiae deletion strains, locus YLR102C, strain apc9, active compounds read low 1 | S. cerevisiae deletion strains, locus YLR113W, strain HOG1, active compounds read low 1 | S. cerevisiae deletion strains, locus YLR221C, strain rsa3, active compounds read low 0.973 | S. cerevisiae deletion strains, locus YLR258W, strain gsy2, active compounds read low 1.03 | S. cerevisiae deletion strains, locus YLR262C, strain YPT6 (second series), active compounds read low 0.972 | S. cerevisiae deletion strains, locus YLR262C, strain YPT6, active compounds read low 0.934 | S. cerevisiae deletion strains, locus YLR268W, strain sec22, active compounds read low 1 | S. cerevisiae deletion strains, locus YLR320W, strain mms22, active compounds read low 0.972 | S. cerevisiae deletion strains, locus YLR330W, strain CHS5, active compounds read low 1 | S. cerevisiae deletion strains, locus YLR342W, strain FKS1 (second series), active compounds read low 1.1 | S. cerevisiae deletion strains, locus YLR342W, strain FKS1, active compounds read low 1.03 | S. cerevisiae deletion strains, locus YLR357W, strain rsc2, active compounds read low 1.01 | S. cerevisiae deletion strains, locus YLR370C, strain arc18, active compounds read low 1.01 | S. cerevisiae deletion strains, locus YLR371W, strain rom2, active compounds read low 1.02 | S. cerevisiae deletion strains, locus YLR384C, strain iki3, active compounds read low 1.01 | S. cerevisiae deletion strains, locus YLR418C, strain cdc73, active compounds read low 0.965 | S. cerevisiae deletion strains, locus YML016C, strain PPZ1, active compounds read low 0.998 | S. cerevisiae deletion strains, locus YML032C, strain rad52, active compounds read low 1.01 | S. cerevisiae deletion strains, locus YML120C, strain ndi1, active compounds read low 1 | S. cerevisiae deletion strains, locus YML124C, strain tub3, active compounds read low 0.996 | S. cerevisiae deletion strains, locus YMR058W, strain fet3, active compounds read low 0.998 | S. cerevisiae deletion strains, locus YMR078C, strain ctf18, active compounds read low 1 | S. cerevisiae deletion strains, locus YMR125W, strain sto1, active compounds read low 1.02 | S. cerevisiae deletion strains, locus YMR129W, active compounds read low 1.02 | S. cerevisiae deletion strains, locus YMR205C, strain PFK2, active compounds read low 0.96 | S. cerevisiae deletion strains, locus YMR223W, strain ubp8, active compounds read low 0.998 | S. cerevisiae deletion strains, locus YMR231W, strain pep5, active compounds read low 0.997 | S. cerevisiae deletion strains, locus YMR307W, strain GAS1, active compounds read low 0.982 | S. cerevisiae deletion strains, locus YNL067W, strain RPL9B, active compounds read low 0.962 | S. cerevisiae deletion strains, locus YNL071W, strain lat1, active compounds read low 1.03 | S. cerevisiae deletion strains, locus YNL183C, strain NPR1, active compounds read low 0.938 | S. cerevisiae deletion strains, locus YNL209W, strain ssb2, active compounds read low 1.02 | S. cerevisiae deletion strains, locus YNL233W, strain BNI4, active compounds read low 0.974 | S. cerevisiae deletion strains, locus YNL248C, strain rpa49, active compounds read low 1.09 | S. cerevisiae deletion strains, locus YNL250W, strain rad50, active compounds read low 0.982 | S. cerevisiae deletion strains, locus YNL271C, strain bni1, active compounds read low 1.01 | S. cerevisiae deletion strains, locus YNL298W, strain CLA4, active compounds read low 1.01 | S. cerevisiae deletion strains, locus YNL307C, strain MCK1, active compounds read low 1.01 | S. cerevisiae deletion strains, locus YNL322C, strain KRE1 (second series), active compounds read low 1.05 | S. cerevisiae deletion strains, locus YNR049C, strain mso1, active compounds read low 1.01 | S. cerevisiae deletion strains, locus YNR052C, strain pop2, active compounds read low 1.01 | S. cerevisiae deletion strains, locus YOL006C, strain TOP1, active compounds read low 0.929 | S. cerevisiae deletion strains, locus YOL012C, strain htz1 0.793 | S. cerevisiae deletion strains, locus YOL147C, strain pex11, active compounds read low 0.994 | S. cerevisiae deletion strains, locus YOR001W, strain rrp6, active compounds read low 0.983 | S. cerevisiae deletion strains, locus YOR061W, strain CKA2, active compounds read low 0.961 | S. cerevisiae deletion strains, locus YOR069W, strain VPS5, active compounds read low 1.01 | S. cerevisiae deletion strains, locus YOR070C, strain gyp1, active compounds read low 1 | S. cerevisiae deletion strains, locus YOR080W, strain dia2, active compounds read low 1.01 | S. cerevisiae deletion strains, locus YOR083W, strain WHI5, active compounds read low 0.988 | S. cerevisiae deletion strains, locus YOR106W, strain vam3, active compounds read low 1 | S. cerevisiae deletion strains, locus YOR136W, strain idh2, active compounds read low 0.992 | S. cerevisiae deletion strains, locus YOR144C, strain elg1, active compounds read low 1 | S. cerevisiae deletion strains, locus YOR184W, strain ser1, active compounds read low 1.01 | S. cerevisiae deletion strains, locus YOR231W, strain MKK1, active compounds read low 0.988 | S. cerevisiae deletion strains, locus YOR265W, strain rbl2, active compounds read low 1 | S. cerevisiae deletion strains, locus YOR270C, strain vph1, active compounds read low 0.848 | S. cerevisiae deletion strains, locus YOR290C, strain snf2, active compounds read low 1.05 | S. cerevisiae deletion strains, locus YOR316C, strain cot1, active compounds read low 1 | S. cerevisiae deletion strains, locus YPL051W, strain arl3, active compounds read low 1.04 | S. cerevisiae deletion strains, locus YPL055C, strain LGE1, active compounds read low 0.873 | S. cerevisiae deletion strains, locus YPL078C, strain atp4, active compounds read low 1.02 | S. cerevisiae deletion strains, locus YPL106C, strain sse1, active compounds read low 1.13 | S. cerevisiae deletion strains, locus YPL240C, strain hsp82, active compounds read low 1.01 | S. cerevisiae deletion strains, locus YPL256C, strain CLN2, active compounds read low 1.04 | S. cerevisiae deletion strains, locus YPR119W, strain clb2, active compounds read low 1 | S. cerevisiae deletion strains, locus YPR141C, strain kar3, active compounds read low 0.997 | S. cerevisiae deletion strains, locus YPR163C, strain tif3, active compounds read low 0.998 | S. cerevisiae deletion strains, locus YPR167C, strain met16, active compounds read low 1 | S. cerevisiae deletion strains, strain wtn01, active compounds read low 1.03 | S. cerevisiae strains, strain wild type, active compounds read low 0.979

From PubChem BioAssay AID1159580 (chemical genetic matrix, 2015)
